According to article PMC5540273 (PLoS ONE, 2017):

These compounds were tested on T1, MRCKB. Conditions: concentration: 1 μM,replicates: in singlicate; n = 1.
T1 construct: gene CDC42BPB
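Further: KINOMEscan kinase panel screen.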

SMILES | %Inh [%]
Cl.Oc1cc(-c2nc(-c3ccccc3)[nH]c2-c2ccncc2)ccc1Cl [SB-386023] | 0
Cc1cc(C(=O)Nc2ccc(Oc3ccc4nc(NC(=O)C5CC5)cn4n3)cc2)nn1-c1ccccc1 | 0
O=C(NCCNc1ccnc(NCc2ccc(F)cc2)n1)c1cc2ccccc2s1 [GSK1379944] | 69
C[C@@H](Oc1cc(-c2cnn(C3CCNCC3)c2)cnc1N)c1c(Cl)ccc(F)c1Cl | 10
CNC(=O)c1ccccc1Sc1ccc2c(/C=C/c3ccccn3)n[nH]c2c1 | 100
C=CC(=O)Nc1cc2c(Nc3ccc(F)c(Cl)c3)ncnc2cc1OCCCN1CCOCC1 [GW781483] | 11
CC(C)Nc1cc(-c2ccc3c(N)n[nH]c3c2)nc(N)n1 [GSK2221681] | 0
Nc1nc(Nc2ccccc2)cc(-c2ccc3c(N)n[nH]c3c2)n1 [GSK2225749] | 1
CN(C)CC(O)COc1ccc(Nc2nccc(-c3cnn4nc(N5CCOCC5)ccc34)n2)cc1 (stereo not shown) [GW767488] | 3
Cc1cc2cn[nH]c2cc1-c1cccc2c(N)c(C(N)=O)nnc12 | 0
O=C(NCCCN1CCOC1=O)c1cnc(NCc2cc(Cl)ccc2Cl)nc1NC1CCCC1 | 18
CCn1c(-c2nonc2N)nc2c(C#CC(C)(C)O)nc(OCCN)cc21.Cl.Cl [GSK902056] | 0
Cc1n[nH]c2ccc(-c3cc(OC[C@@H](N)Cc4ccccc4)cnc3-c3ccoc3)cc12.O=C(O)C(F)(F)F.O=C(O)C(F)(F)F [GSK507358] | 15
